# Test results from PubChem BioAssay (NCI).
# This is part of a sample that, as a whole, favours compounds with a hit. Of some 83,000 tested, about 20% had one in any assay.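 For each line, cells grew in 96-well plates with the test compound present at a single concentration for 48 hours.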 Values without a mark were called inactive. Active and inactive are the calls of the source. Rule for the calls: active = growth percent below 10; inactive = the rest.
# Assays:
# Experiment in all cases: NCI-60 one-dose screen, 48 h (100 = growth as untreated, 0 = no growth, -100 = all killed)
# EKVX NSCLC = conditions: 10 µM
# SN12C renal = conditions: 10 µM
# UO-31 renal = conditions: 10 µM
# TK-10 renal = conditions: 10 µM unless noted
# ACHN renal = conditions: 10 µM
# CAKI-1 renal = conditions: 10 µM
# A498 renal = conditions: 10 µM
# MOLT-4 leukemia = conditions: 10 µM
# SR leukemia = conditions: 10 µM
# OVCAR-8 ovarian = conditions: 10 µM
# OVCAR-5 ovarian = conditions: 10 µM
# OVCAR-4 ovarian = conditions: 10 µM
# SK-OV-3 ovarian = conditions: 10 µM
# IGROV1 ovarian = conditions: 10 µM
# OVCAR-3 ovarian = conditions: 10 µM
# NCI/ADR-RES ovarian = conditions: 10 µM
# CCRF-CEM leukemia = conditions: 10 µM
# RPMI-8226 leukemia = conditions: 10 µM
# HS 578T breast = conditions: 10 µM
SMILES,growth (EKVX NSCLC),growth (SN12C renal),growth (UO-31 renal),growth (TK-10 renal),growth (ACHN renal),growth (CAKI-1 renal),growth (A498 renal),growth (MOLT-4 leukemia),growth (SR leukemia),growth (OVCAR-8 ovarian),growth (OVCAR-5 ovarian),growth (OVCAR-4 ovarian),growth (SK-OV-3 ovarian),growth (IGROV1 ovarian),growth (OVCAR-3 ovarian),growth (NCI/ADR-RES ovarian),growth (CCRF-CEM leukemia),growth (RPMI-8226 leukemia),growth (HS 578T breast)
COc1ccc(C(C)C=O)cc1 (stereo not drawn),126%,104%,93.7%,92.1%,103%,104%,121%,93%,102%,109%,117%,110%,109%,116%,108%,104%,–,–,–
c1ccc(Cc2ccccc2)cc1,102%,95.1%,–,99%,107%,85.7%,102%,–,–,–,99.3%,109%,113%,–,108%,104%,104%,107%,76.6%
COc1cc2nc3cc([N+](=O)[O-])ccc3c(Cl)c2cc1OC,83.3%,97.7%,84.1%,95.2%,91.9%,101%,7.26% (active),107%,91.7%,–,86.3%,–,106%,89.7%,123%,103%,–,–,–
N=c1c(C(=O)OCc2ccccc2)ncc(CCl)n1O,101%,88.6%,83.5%,106%,94.6%,–,103%,–,82.6%,101%,103%,91.3%,107%,95%,99.1%,105%,94%,76.8%,114%
OC1CCCc2ccccc21 (stereo not drawn),100%,99%,–,86.4%,97.9%,121%,120%,–,–,–,100%,99.2%,98.7%,97%,110%,108%,94.8%,104%,96.8%
O=[N+]([O-])c1ccc(Cl)c(S(=O)(=O)O)c1,111%,103%,89.3%,136%,101%,106%,113%,89.7%,89.2%,104%,105%,–,110%,123%,106%,108%,81.3%,100%,104%
CCc1nn(Cc2ccccc2)c2nc(C)c(CCc3ccccc3)c(Cl)c12,84.3%,86.1%,–,91.5%,98.4%,67.8%,99.1%,96%,–,–,95.1%,86.2%,97.1%,–,109%,92%,80.1%,72%,–
COC1=CC(=O)c2nc(Cl)ccc2C1=O,74%,-69.5% (active),23.5%,84.2%,42.6%,91.6%,108%,-27.4% (active),5.55% (active),–,11.6%,-97% (active),89.4%,20.4%,-2.3% (active),5.5% (active),1.69% (active),3.41% (active),74.7%
Cc1ccncc1C(N)=O,106%,101%,97%,112%,95.3%,64.4%,82.7%,95.2%,109%,107%,138%,96.8%,101%,–,90.6%,133%,83.1%,–,116%
CC(=O)OC(C(=O)O)c1ccccc1 (stereo not drawn),111%,101%,126%,117%,106%,104%,–,–,–,102%,105%,118%,117%,–,120%,108%,86%,88.2%,–
O=c1[nH]nc(SC2CCCCC2)c(=O)[nH]1,99.5%,102%,77.9%,95.3%,113%,–,93.7%,89%,97.6%,101%,99%,98.9%,93.2%,101%,96.2%,94.3%,106%,102%,92%
OCc1cccc2ccccc12,119%,108%,95.5%,100%,98.6%,110%,109%,97.5%,104%,111%,111%,–,110%,120%,105%,105%,–,–,–
CCOc1ccc2[nH]c(=S)sc2c1,96.2%,102%,88%,103%,111%,–,94%,86.7%,97.7%,96.4%,97.6%,108%,105%,88.5%,117%,104%,98.3%,97.1%,96%
O=C(O)c1ccc(S(=O)(=O)O)cc1,104%,95.2%,64.4%,116%,99.5%,79%,122%,118%,–,–,107%,104%,112%,–,119%,100%,106%,98%,87.6%
CC1C(=O)c2ccccc2CC1C(=O)O (stereo not drawn),113%,112%,100%,–,98.5%,83.2%,142%,97.3%,95.8%,97%,103%,108%,108%,100%,129%,102%,99.1%,110%,119%
CCC(=O)Oc1ccc(OC)cc1,104%,101%,80.9%,84.4%,101%,–,101%,92.5%,92.6%,108%,102%,114%,101%,93.1%,103%,106%,101%,128%,–
CNc1nc(NC)c2cn[nH]c2n1,99.2%,100%,78.6%,–,108%,88.6%,112%,101%,–,111%,106%,108%,97.2%,109%,114%,108%,5.44% (active),99.2%,101%
COCCCC/C(=N\OCCN)c1ccc(C(F)(F)F)cc1,93.1%,94%,74.1%,98.9%,98.6%,83.5%,89.1%,96.7%,–,102%,92.5%,110%,105%,105%,105%,102%,101%,100%,97.6%
CC(=O)OC(OC(C)=O)C1CCCO1 (stereo not drawn),97.7%,96.8%,–,103%,98.7%,112%,106%,123%,135%,103%,100%,97.9%,105%,110%,114%,94.5%,109%,114%,105%
COC(=O)Nc1nc2ccc(C(=O)c3cccs3)cc2[nH]1,37.8%,29.6%,48.8%,61.6%,40.5%,19.8%,-1.63% (active),-13.6% (active),-4.93% (active),13.1%,42.4%,36.3%,13.3%,39.1%,-7.19% (active),-20.4% (active),6.93% (active),28.7%,–

SMILES,growth (EKVX NSCLC),growth (SN12C renal),growth (UO-31 renal),growth (TK-10 renal),growth (ACHN renal),growth (CAKI-1 renal),growth (A498 renal),growth (MOLT-4 leukemia),growth (SR leukemia),growth (OVCAR-8 ovarian),growth (OVCAR-5 ovarian),growth (OVCAR-4 ovarian),growth (SK-OV-3 ovarian),growth (IGROV1 ovarian),growth (OVCAR-3 ovarian),growth (NCI/ADR-RES ovarian),growth (CCRF-CEM leukemia),growth (RPMI-8226 leukemia),growth (HS 578T breast)
COC(=O)/C=C1\Sc2cc(F)ccc2NC1=O,88.2%,116%,–,139%,111%,60.9%,126%,–,–,–,83.2%,102%,111%,102%,115%,101%,87.9%,92%,121%
Cc1cc(O)ccc1O,94.6%,95.3%,94.4%,123%,105%,–,103%,65%,–,104%,116%,98.5%,112%,114%,110%,96.5%,19.1%,59.5%,103%
O=c1cc(-c2ccccc2)oc2c1ccc1ccccc12,80.1%,84.2%,58.9%,108%,77%,90.8%,73%,75.6%,–,82.3%,96%,93.6%,88.2%,94.1%,107%,82.6%,89.4%,77.8%,97.8%
COc1cc(C(=O)N/N=C/c2cccc([N+](=O)[O-])c2)cc(OC)c1OC,83.8%,93.8%,73.7%,81.1%,79.9%,55.4%,26.3%,70.7%,28.5%,83.1%,83.7%,–,67.2%,60.6%,12.2%,38.1%,62.1%,77.1%,49.3%
Cc1cccc(C(=O)N(C(C)C)C(C)C)c1,95%,96.1%,94.4%,87%,101%,96.4%,71.9%,108%,110%,100%,–,104%,92.4%,103%,107%,102%,90.7%,93.1%,90.6%
C=CCNc1nnc(C)s1,109%,95.6%,81.1%,123%,96.7%,119%,123%,–,–,–,96%,113%,115%,–,110%,103%,105%,101%,101%
Cc1nc2c(ccc3ccccc32)s1,110%,107%,96.9%,119%,111%,103%,115%,103%,–,94.1%,102%,108%,107%,109%,121%,108%,85.7%,100%,106%
CC1=CC(C)(C)NC(=S)N1c1ccc(S(=O)(=O)O)c2cccc(S(=O)(=O)O)c12,115%,103%,–,106%,99.5%,115%,97.6%,114%,109%,114%,–,117%,115%,95.9%,99.9%,110%,94.1%,113%,92.8%
CCOC(=O)C1=C(C)NC(=O)NC1c1cccs1 (stereo not drawn),109%,103%,87.7%,108%,113%,103%,125%,82.7%,76.5%,–,122%,117%,105%,113%,118%,111%,95.8%,99.8%,99%
O=C(OCC(O)C1OC(c2ccccc2)OC(COC(=O)c2ccccc2)C1O)c1ccccc1 (stereo not drawn),–,99.6%,–,99.6%,106%,–,–,102%,–,–,105%,93.2%,108%,103%,118%,107%,–,–,116%
CNC(=O)c1ccccc1CC1(O)c2ccccc2Oc2ccccc21,–,80.9%,57.7%,58.9%,54.4%,44.8%,0.171% (active),38.1%,8.48% (active),74.4%,80.4%,83.6%,73.7%,43%,24.7%,29%,56.4%,70.5%,63.5%
N#Cc1ccc(OC(=O)Nc2ccc(Cl)c(Cl)c2)cc1,–,79.5%,60.6%,90.7%,50.8%,35.8%,106%,79.9%,39.4%,59%,91.6%,66.7%,107%,64.4%,33.3%,65.5%,–,5.09% (active),103%
CC(CC(=O)c1ccccc1)c1ccccc1 (stereo not drawn),–,107%,–,90.1%,115%,106%,88.8%,103%,101%,102%,113%,109%,127%,101%,116%,118%,98.4%,104%,118%
CN(C)c1ccc2nc3ccc(=N)cc-3sc2c1,–,57.3%,57.3%,105%,53%,68.3%,55.8%,–,12%,3.37% (active),80.1%,-8.03% (active),95.9%,49.4%,6.65% (active),3.53% (active),–,6.67% (active),99.6%
O=C(Nc1ccccc1)OCCc1ccccc1,–,95.3%,–,95.2%,104%,88.5%,–,–,–,103%,92.7%,91.4%,110%,103%,118%,110%,–,–,120%
CC(=O)c1ccc2c(ccc3ccccc32)c1,–,102%,100%,–,110%,107%,92.8%,93%,97.2%,–,104%,100%,112%,101%,115%,108%,86.2%,101%,107%
O=C(Cc1ccc(OCc2ccccc2)cc1)NCc1ccc2c(c1)OCO2,–,89.9%,–,77%,104%,32.5%,–,55.2%,–,91.1%,110%,107%,82.4%,60.4%,58.9%,47.8%,–,67.7%,69.8%
CSC(=N\N=C\c1ccc(N(C)C)cc1)/N=C/N(C)C,–,108%,101%,131%,101%,104%,97%,101%,99%,102%,95.5%,–,106%,105%,112%,119%,–,92.3%,90.1%
N#CC(=Nc1cccc(F)c1)C1=C(O)c2ccccc2C1=O,–,82.8%,78.6%,110%,87.1%,47%,79.4%,96.5%,–,–,–,88.9%,98.7%,100%,92.7%,89.1%,–,82%,99.7%
CCCCCC(C)(CC(=O)O)CC(=O)O,–,110%,97.6%,111%,103%,116%,113%,103%,94.1%,103%,97.4%,104%,114%,110%,126%,119%,107%,119%,107%
